Experimental data as given in ChEMBL document CHEMBL3988442, “University of Dundee, Small-Polar-MMV Screening Library” (2021).
The campaign covered roughly 48,000 compounds. About 13,000 (27%) showed an effect of 50% or more. The list shows a part of the results.

System: Wolbachia pipientis
Assay: Anti-Wolbachia Cell-Based Screen
Assay type: functional
Parameters: scale not given: in the data most compounds retested in dose-response had high values
Conditions: 5 µM

SMILES | Percent Effect
COCC(=O)N[C@H]1C[C@@H](Cc2cc(CN3CCOCC3)on2)C1(C)C | -1.513%
CCOc1ccc(NC2CCN(C(C)C)C2=O)cn1 (centres undefined) | -21.57%
O=C(c1cncs1)N1CCC(c2cnccn2)CC1 | 100.4%
O=C(c1cnccn1)N1CCN(Cc2ccncc2)c2ncccc2C1 | -4.343%
Cc1ccc(C(=O)NC2CC2)c(-n2cnnn2)c1C | 120.6%
Cc1cc(CN2CCN(C(=O)C3(C#N)CCCCC3)CC2)on1 | -1.898%
Cc1ccc(NCc2cccc3cn[nH]c23)cc1OC1CCOC1 (centres undefined) | 0.01014%
Cc1noc(C)c1C(=O)N(C)Cc1nc(-c2ccccn2)no1 | -7.046%
COc1cccc(NC(=O)CN(C(C)C)C2CC2)c1 | 1.237%
Cc1nc(CN(C)C(=O)C2CC(=O)N(c3cccc(O)c3)C2)cs1 (centres undefined) | -3.806%
COc1ccc(-c2n[nH]cc2CN2CCSCC2)c(OC)c1 | 5.008%
CC(C)C1CN(c2ncccn2)CCC(=O)N1Cc1ccc(F)cc1 (centres undefined) | -1.405%
CC(C)OC[C@H]1CCC[C@]12CN(S(=O)(=O)c1cccs1)CCO2 | -17.54%
CCOC1CCN(C(=O)c2c(Cl)c3ccccc3n2C)CC1 | 4.018%
Cc1csc(C2CCCCN2C(=O)c2cc(C)n(C)n2)n1 (centres undefined) | 98.18%
COCC(C)N(Cc1ccccc1OC)C(=O)c1cc(C)[nH]c(=O)c1 (centres undefined) | -10.95%
CC(C)N(C)Cc1nnc2n1CCN(S(=O)(=O)C1CC1)CC2.O=C(O)C(F)(F)F | -7.825%
Cc1nc(C)n(CC2CCCN(Cc3ccc(F)cc3C#N)C2)n1 (centres undefined) | 96.96%
CN(Cc1cnn(C)c1)C(=O)c1ccc(=O)n(Cc2ccccc2)n1 | 97%
CCCn1cnnc1CNC(=O)C1COc2c(cccc2OC)C1 (centres undefined) | -10.56%
c1c(CN2CCOCC2)nc2n1CCN(CC1CC1)C2 | 101.8%
C=C(C)COc1cccc(CNC(COC)c2ccnn2C)c1 (centres undefined) | 4.309%
CCN1CC(c2ccccc2)CC2(CCN(Cc3ncc[nH]3)CC2)C1 (centres undefined) | -4.226%
Cl.O=C(NC[C@@]1(COc2cnccn2)C[C@@H](O)[C@@H](O)C1)C1CC1 | -0.6559%
CCC(O)CN1CCN(C(=O)c2sccc2C2CC2)CC1 (centres undefined) | 131.2%
CC(C)c1nsc(NC2CCOC3(CCCC3)C2)n1 (centres undefined) | -5.666%

SMILES | Percent Effect
CCc1cc(N2CCC(F)(F)CC2)n2nc(C)c(C)c2n1 | -3.857%
Cc1cnc(CN(Cc2ccc(C#N)cc2F)C2CCN(C)C2)o1 (centres undefined) | 0.7186%
CCOC(=O)CNC(=O)N1CCc2onc(-c3ccc(Cl)cc3)c2C1 | -4.75%
CC(O)c1cccc(N2CCC3(CC2)Nc2ccccc2NC3=O)n1 (centres undefined) | 0.04909%
COc1ccc(-c2ccnc3nc(N4CCCC4)[nH]c(=O)c23)cc1OC | 143.1%
N#Cc1ccc(CNC(=O)NC2CCCN(c3ncccn3)C2)cc1 (centres undefined) | 10.08%
Cc1cc(C[C@@H]2CCC[C@H]2NCc2ccccc2C(F)(F)F)on1.O=C(O)CC(O)(CC(=O)O)C(=O)O | -4.697%
Cc1ccc(CN2CCC(n3cc(CN4CCC(O)CC4)nn3)CC2)s1 | -6.735%
CSCCCNC(=O)Nc1cccc(-c2nccn2C)c1 | 3.955%
CS(=O)(=O)N1CC[C@H]2O[C@H](C(=O)NCCc3ccncc3)CC[C@H]21.O=C(O)C(F)(F)F | -5.225%
CSc1c[nH]nc1NS(=O)(=O)c1ccc(C)c(C)c1 | 4.625%
Cc1ccc(NC(=O)c2nc(N3CCCCC3)ncc2Cl)cc1I | 14.77%
O=C(NCc1cccc(F)c1F)c1cc(CN2CCCC(O)C2)on1 (centres undefined) | -4.232%
CCn1ncc2c1C(COC)CN(Cc1ccc(OC)cc1)C2 (centres undefined) | 12.18%
O=C1CC(c2ccc3ccccc3n2)c2c(n[nH]c2C2CCC2)N1 (centres undefined) | 48.61%
Cc1nnc(NC(=O)CN2CCc3nn(C(C)C)c(=O)cc3C2)s1 | 104%
CC(=O)N[C@@H]1CN(C(=O)c2ccncc2)C[C@H]1c1ccc(C)cc1 | -2.552%
Cc1cc(NCC(=O)N(C)C)c(C(N)=O)cc1F | 4.75%
Cc1ncc(CNC(=O)CCc2cccs2)c(C2CCCN2C)n1 (centres undefined) | 135.8%
CC(C)(C)N1CCN(C(=O)Nc2cc(C(F)(F)F)c[nH]c2=O)CC1 | 82.7%
Cc1nn(C)c(C)c1C1COCCN1C(=O)CC(C)(C)C (centres undefined) | -9.995%
CC1(C(=O)N2CCOCC2)CN(Cc2ccccn2)CCO1 (centres undefined) | -10.18%
Cc1ccccc1CN1C[C@@H]2COC[C@]2(CNC(=O)C2CCC2)C1.O=C(O)C(F)(F)F | 116.7%
Cc1ccc(C2CSCCN2C(=O)c2ccsc2)o1 (centres undefined) | 6.011%
Cc1ccc(CN2CCN(c3cc(NCCO)ncn3)CC2CCO)o1 (centres undefined) | -3.553%
Cc1ccc(NC(=O)c2cc(S(=O)(=O)N3CCCCC3)c[nH]2)cc1F | 1.173%

SMILES | Percent Effect
Cn1nc(CN2CCCN(C3CCCC3)CC2)c2c(Cl)cccc21 | 4.033%
C=C(C)CN(CC)C(=O)Nc1ccccc1CN(C)C(C)=O | 4.408%
Cc1nc(-c2cc(C(=O)O)co2)cs1 | 4.91%
COCC(=O)NCC1Cn2nnc(-c3ccoc3)c2CO1 (centres undefined) | -10%
CC(C)N1CCCC(N2CCOC3(CCCC3)C2)C1=O (centres undefined) | -1.206%
CC(C)CCN1CCN(C(=O)c2cccnc2-n2cncn2)CC1 | 7.327%
Cc1nc(O)cc(C2CCCN(C(=O)COCc3ccccc3)C2)n1 (centres undefined) | 12.86%
CCc1nnsc1C(=O)N1CCCN(Cc2ccc(C)cc2)CC1 | 9.546%
CCOCCC(=O)N1CCCN(Cc2csc(CC)n2)CC1 | -3.622%
CN1C(=O)CCc2cc(NC(=O)C3CC3)ccc21 | -10.85%
O=C(c1cc2c(s1)CCC2)N1CCC(c2ccncc2)CC1 | 202.7%
O=C(CSc1ccc2c(c1)OCCO2)NS(=O)(=O)c1cccs1 | 5.144%
O=C(c1ccc(Cl)o1)N1CCCC(c2cc(C(F)(F)F)[nH]n2)C1 (centres undefined) | -0.4503%
CNC(=O)c1cc2c(nc1N(C)C)CCN(c1ncccn1)CC2.O=C(O)C(F)(F)F | 100.6%
Cc1ncc2c(n1)CCCC2NC(=O)c1ccc(Cn2cccn2)cc1 (centres undefined) | 102.9%
C[C@@H]1CN(CCOCc2ccccc2)CC[C@@]1(O)C1CCC1 | -4.959%
CCC[C@@H]1CN(C(=O)c2ccccc2C(C)=O)C[C@H]1N(C)C | 5.199%
Cc1cc(C[C@@H]2COC[C@@H]2NC(=O)Cn2c(=O)oc3ccccc32)on1 | -2.365%
Cc1ncc(CNC(=O)Cc2ccc(Cl)cc2)c(C2CCCN2C)n1 (centres undefined) | -6.333%
O=C(c1cncs1)N1CCOCC(Cc2ccncn2)C1 (centres undefined) | 102.2%
CC(Cn1cccn1)NCc1csc(-c2ccc(F)cc2)n1 (centres undefined) | 3.098%
Cn1cc(CN2CCC(F)(F)C3(CCN(c4cccc(F)c4)C3)C2)cn1 (centres undefined) | 120.4%
COc1c(F)cc(NCC(=O)NC(C)(C#N)C2CC2)cc1F (centres undefined) | -10.88%
CC(C)[C@@H]1CN(C(=O)CN(C)Cc2ccc(F)cc2)C[C@H]1C(=O)O | -17.02%
CNS(=O)(=O)CCCn1nnc(-c2ccc(F)c(C)c2)n1 | -16.4%
Cc1cnn(CC2CN(Cc3nccn3C)CCO2)c1 (centres undefined) | -4.713%

SMILES | Percent Effect
CN(C)C(=O)c1cccc(CN2CCOC(Cn3cccn3)C2)c1 (centres undefined) | 104.7%
O=C([C@H]1CCCO1)N1CCc2ncnc(C3CC3)c2CC1 | 109.2%
Cl.Cn1nc(C2CCN(C(=O)CCN3CCOCC3)CC2)c2cccnc21 | 110.8%
CN1C[C@@H](COCC2CC2)[C@H]2CCN(Cc3ccco3)CC[C@H]2C1=O.O=C(O)C(F)(F)F | -15.86%
CNC(=O)c1cc(NC(=O)NC(C)CCc2cccn2C)ccc1F (centres undefined) | 0.1416%
CCc1nc(-c2cccc(C(=O)O)c2)no1 | 110.9%
Cc1cc(NS(=O)(=O)c2ccc(C(=O)O)cc2F)ccc1F | 102.3%
c1ccc2oc(NC3CCCN(Cc4noc(C5CC5)n4)C3)nc2c1 (centres undefined) | 2.188%
Cc1cccnc1NC(=O)c1ccc(-n2cncn2)nn1 | -9.23%
COc1cccc(CN2CCC3(CCN(C(=O)C4CC=CC4)CC3)C2)c1.O=C(O)C(F)(F)F | 2.015%
COC1COC2(CCN(c3ccc(C#N)cc3)CC2)C1.O=C(O)C(F)(F)F (centres undefined) | -8.699%
Cn1ccc(N2CCCC(NC(=O)c3ccsc3)C2=O)n1 (centres undefined) | -23.95%
CC1c2ncc(Cn3cncn3)n2CCN1C(=O)[C@H]1CCCO1 (some centres undefined) | 86.12%
O=C(O)C(F)(F)F.c1csc(CN2CCCn3nnc(COCC4CC4)c3C2)n1 | 3.459%
CNc1ccc(CC2CCCN(C(=O)c3cncnc3C)C2)nn1 (centres undefined) | -8.103%
O=C(O)[C@]12CCCN(Cc3nccs3)[C@@H]1CCN(c1cnccn1)C2 | 6.87%
Cc1noc(C)c1CN(C)C(=O)c1n[nH]c(N)c1-c1ccccc1 | 103.1%
O=S(=O)(Nc1nccs1)c1cc(Cl)cc2c1OCC2 | -24.06%
Cc1nc(-c2c(-c3ccccc3)ncn2[C@H]2C[C@@H](C(=O)O)N(C)C2)co1 | -9.295%
COc1cccc2ccc(N3CCC(O)(C(=O)O)CC3)nc12 | 85.02%
Cc1noc(C)c1CN(C)C(=O)COc1cccc(C#N)c1 | -12.54%
CC(C)(C)OC(=O)NCC1CCN(C(=O)c2ccc(F)cc2F)C1 (centres undefined) | 18.58%
Cc1nc2cc(O)nn2c(C)c1CCC(=O)N(C)Cc1ccccc1 | 86.37%
CC(NC(=O)NC1CCN(Cc2ccncc2)CC1)c1ccc(F)cc1 (centres undefined) | 24.84%
Fc1cnc(N2CC[C@@H](N3CCOCC3)[C@@H]2Cc2ccncc2)nc1.O=C(O)C(F)(F)F.O=C(O)C(F)(F)F | -1.872%
CNC(=O)NC(=O)CN1CCN(CC2CC2)c2ccccc21 | 5.416%
